In PubChem BioAssay:
The source made the active and inactive calls.

Tests used:
[1] = small molecules captured by biotinylated probe aFSTL3 – biochemical, small-molecule microarray, fluorescence 635/667, stem cell growth factor project, primary screen (AID 1064); details: higher = more signal;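 further: measures binding of the biotinylated anti-FSTL3 antibody to printed compounds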
[2] = binders from COS7 lysate, DM2A8 probe, primary screen, torsin A project, cell lysate, small-molecule microarray, fluorescence 635/667 (AID 1065); details: higher = more signal, COS7 lysate expressing mutant human TOR1A
[3] = small molecules captured by biotinylated probe aFGF2 – biochemical, small-molecule microarray, fluorescence 635/667, stem cell growth factor project, primary screen (AID 1067); details: higher = more signal;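 further: measures binding of biotinylated aFGF2 protein to printed compounds on slides; z-score merges feature fluorescence and signal-to-noise across triplicate slides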
[4] = small molecules captured by biotinylated probe aFGF10 – biochemical, small-molecule microarray, fluorescence 635/667, stem cell growth factor project, primary screen (AID 1071); details: higher = more signal;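 further: score merges 667 nm spot intensity and signal to noise from triplicate slides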
[5] = molecular target: Neurogenic locus notch homolog protein 2 (Homo sapiens) (UniProt Q04721); experiment: small molecules binding Notch2 protein – biochemical, small-molecule microarray, 635 nm fluorescence, stem cell growth factors, primary screen (AID 1073); details: higher = more signal
Sequence of Neurogenic locus notch homolog protein 2 (Homo sapiens) (Q04721 whole entry, looked up, canonical isoform): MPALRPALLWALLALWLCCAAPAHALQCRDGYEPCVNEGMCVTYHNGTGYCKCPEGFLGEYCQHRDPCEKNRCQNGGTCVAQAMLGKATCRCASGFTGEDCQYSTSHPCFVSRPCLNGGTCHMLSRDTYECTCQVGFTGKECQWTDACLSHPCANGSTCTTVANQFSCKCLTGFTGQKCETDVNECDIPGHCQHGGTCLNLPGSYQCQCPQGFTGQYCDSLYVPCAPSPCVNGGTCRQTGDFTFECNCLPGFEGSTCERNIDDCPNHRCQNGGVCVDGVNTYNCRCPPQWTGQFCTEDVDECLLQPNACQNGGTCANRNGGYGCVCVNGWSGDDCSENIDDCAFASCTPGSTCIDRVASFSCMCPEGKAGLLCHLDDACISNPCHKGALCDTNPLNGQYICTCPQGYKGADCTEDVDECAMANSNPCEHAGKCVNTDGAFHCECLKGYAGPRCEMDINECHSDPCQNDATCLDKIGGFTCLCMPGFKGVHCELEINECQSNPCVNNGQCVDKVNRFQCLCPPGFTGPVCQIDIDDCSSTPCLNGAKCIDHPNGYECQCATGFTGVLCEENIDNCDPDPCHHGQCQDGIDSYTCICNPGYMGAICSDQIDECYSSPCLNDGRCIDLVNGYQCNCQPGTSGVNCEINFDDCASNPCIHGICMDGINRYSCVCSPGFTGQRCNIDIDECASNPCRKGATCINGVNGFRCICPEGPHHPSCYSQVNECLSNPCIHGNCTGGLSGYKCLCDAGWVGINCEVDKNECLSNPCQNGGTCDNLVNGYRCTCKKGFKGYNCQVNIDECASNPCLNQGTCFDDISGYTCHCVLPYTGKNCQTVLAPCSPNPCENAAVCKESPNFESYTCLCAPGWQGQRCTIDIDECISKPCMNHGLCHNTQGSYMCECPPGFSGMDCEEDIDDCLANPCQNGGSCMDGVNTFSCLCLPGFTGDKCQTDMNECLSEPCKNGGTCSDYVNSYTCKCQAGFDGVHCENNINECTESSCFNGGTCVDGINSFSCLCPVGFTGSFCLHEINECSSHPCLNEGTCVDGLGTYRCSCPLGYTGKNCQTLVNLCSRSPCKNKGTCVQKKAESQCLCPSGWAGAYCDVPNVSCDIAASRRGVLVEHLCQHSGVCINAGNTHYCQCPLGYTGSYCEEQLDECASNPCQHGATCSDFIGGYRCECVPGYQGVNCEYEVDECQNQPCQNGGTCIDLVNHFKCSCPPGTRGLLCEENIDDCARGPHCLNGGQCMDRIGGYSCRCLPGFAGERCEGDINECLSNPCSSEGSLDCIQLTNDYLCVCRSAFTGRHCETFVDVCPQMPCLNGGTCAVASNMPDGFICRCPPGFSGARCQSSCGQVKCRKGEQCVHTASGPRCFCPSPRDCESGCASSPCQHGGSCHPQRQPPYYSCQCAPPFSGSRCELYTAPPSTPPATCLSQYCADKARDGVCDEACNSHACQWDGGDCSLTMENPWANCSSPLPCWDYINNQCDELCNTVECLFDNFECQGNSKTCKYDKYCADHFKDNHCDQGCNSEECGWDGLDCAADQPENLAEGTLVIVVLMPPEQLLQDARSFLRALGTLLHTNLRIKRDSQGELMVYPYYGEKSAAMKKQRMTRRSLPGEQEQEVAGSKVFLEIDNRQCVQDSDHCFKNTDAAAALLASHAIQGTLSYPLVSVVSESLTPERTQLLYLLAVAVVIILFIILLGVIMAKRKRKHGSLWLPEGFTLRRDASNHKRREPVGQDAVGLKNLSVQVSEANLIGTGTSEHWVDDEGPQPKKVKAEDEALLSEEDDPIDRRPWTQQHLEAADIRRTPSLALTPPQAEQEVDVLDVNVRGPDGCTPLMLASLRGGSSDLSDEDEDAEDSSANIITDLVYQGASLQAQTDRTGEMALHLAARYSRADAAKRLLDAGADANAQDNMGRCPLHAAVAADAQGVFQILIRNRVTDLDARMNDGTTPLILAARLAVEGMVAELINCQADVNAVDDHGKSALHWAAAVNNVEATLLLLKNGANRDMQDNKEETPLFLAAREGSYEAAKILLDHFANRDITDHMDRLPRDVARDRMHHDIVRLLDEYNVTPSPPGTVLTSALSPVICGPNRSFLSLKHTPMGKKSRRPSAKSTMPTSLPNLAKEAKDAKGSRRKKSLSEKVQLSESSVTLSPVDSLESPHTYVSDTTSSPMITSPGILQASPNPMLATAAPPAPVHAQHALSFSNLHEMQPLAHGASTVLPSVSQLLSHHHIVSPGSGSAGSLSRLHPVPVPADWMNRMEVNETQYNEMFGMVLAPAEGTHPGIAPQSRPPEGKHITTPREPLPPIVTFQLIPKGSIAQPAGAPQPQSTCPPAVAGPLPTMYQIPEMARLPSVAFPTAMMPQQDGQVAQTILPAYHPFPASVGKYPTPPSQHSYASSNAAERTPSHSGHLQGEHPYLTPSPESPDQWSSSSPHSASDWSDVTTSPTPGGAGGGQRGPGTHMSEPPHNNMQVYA

[6] = molecular target: Pro-neuregulin-1, membrane-bound isoform (Homo sapiens) (UniProt Q02297); experiment: small molecules binding neuregulin-1 protein – biochemical, small-molecule microarray, fluorescence 635/667, psychiatric disease protein project, primary screen (AID 1075); details: NRG1 binding, 635 nm fluorescence, higher = more signal;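 further: score combines 667 nm spot fluorescence with signal to noise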
Sequence of Pro-neuregulin-1, membrane-bound isoform (Homo sapiens) (Q02297 whole entry, looked up, the tested form may be a part, canonical isoform): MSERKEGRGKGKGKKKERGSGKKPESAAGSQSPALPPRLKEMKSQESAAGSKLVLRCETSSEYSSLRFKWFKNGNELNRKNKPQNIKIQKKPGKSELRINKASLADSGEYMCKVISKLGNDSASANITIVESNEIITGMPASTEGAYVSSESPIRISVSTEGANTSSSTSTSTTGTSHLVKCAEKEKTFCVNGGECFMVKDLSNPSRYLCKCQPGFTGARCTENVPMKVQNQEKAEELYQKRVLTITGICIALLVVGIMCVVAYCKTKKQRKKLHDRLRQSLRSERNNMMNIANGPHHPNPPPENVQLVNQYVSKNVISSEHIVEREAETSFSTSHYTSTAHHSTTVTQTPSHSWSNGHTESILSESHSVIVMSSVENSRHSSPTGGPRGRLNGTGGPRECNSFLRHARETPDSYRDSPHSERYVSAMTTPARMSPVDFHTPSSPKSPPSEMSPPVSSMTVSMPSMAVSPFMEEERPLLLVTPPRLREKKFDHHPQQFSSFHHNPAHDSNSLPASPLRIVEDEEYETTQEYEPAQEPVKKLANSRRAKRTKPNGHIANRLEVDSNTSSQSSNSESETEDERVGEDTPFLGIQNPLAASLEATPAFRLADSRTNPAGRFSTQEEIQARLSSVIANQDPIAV

[7] = tested on: Neuregulin-1 EGF-like domain; experiment: small molecules binding NRG1 EGF domain – biochemical, small-molecule microarray, 635 nm fluorescence, primary screen (AID 1081); details: higher = more signal;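 further: binding of the protein to compounds printed on small-molecule microarray slides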
[8] = FRG1 expression reporter modulators in myotubes – cell-based, C2C12 myotubes, firefly/Renilla luciferase, luminescence, FRG1 inhibition for FSHD, primary screen (AID 1084); details: FRG1 promoter luciferase, higher = more signal, called active from +8 up or from −8 down
[9] = small molecules captured by biotinylated probe aFST – biochemical, small-molecule microarray, fluorescence 635/667, stem cell growth factor project, primary screen (AID 1086); details: higher = more signal;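 further: score merges 667 nm fluorescence with signal-to-noise of each printed compound spot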
[10] = binders of probe aHhip on microarray, primary screen, stem cell growth factor project, biochemical, small-molecule microarray, fluorescence 635/667 (AID 1087); details: higher = more signal;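 further: score merges spot fluorescence at 667nm with spot signal to noise ratio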
[11] = tested on: PRMT1 (protein arginine N-methyltransferase 1); experiment: small molecules binding arginine methyltransferase PRMT1 – biochemical, small-molecule microarray, 635 nm fluorescence, primary screen (AID 1088); details: higher = more signal;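 further: binding of Prmt1 protein to compounds spotted on small-molecule microarray slides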
[12] = growth effects on S. cerevisiae YJM789 – YJM789 clinical isolate, OD600, 24 h, basal, primary screen (AID 1089); details: higher = more signal, called active from +8 up or from −8 down;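 further: growth of clinical yeast isolate S. cerevisiae YJM 789 seeded 1000 cells per well; test concentration not given here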
[13] = S. pombe growth modifiers, basal conditions – strain 972, OD600, 24 h, no modulator, primary screen (AID 1090);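 further: basal condition with compound alone and no growth modifier present; test concentration not given here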; details: S. pombe 972 growth, higher = more signal, called active from +8 up or from −8 down
[14] = budding yeast growth modifiers under rapamycin – strain BY4716, OD600, 96 h, primary screen (AID 1091); further: test concentration not given here; details: S. cerevisiae BY4716 + rapamycin, higher = more signal, called active from +8 up or from −8 down
[15] = molecular target: Torsin-1A-interacting protein 2 (Homo sapiens) (UniProt Q8NFQ8); experiment: small molecules binding lysate-expressed LULL1 – cell lysate, human LULL1 lysate, 635/667 nm fluorescence, primary screen (AID 1092); details: small-molecule microarray, hLULL1 lysate binding, 635 nm fluorescence; higher = more signal;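 further: probe is lysate of COS7 cells overexpressing human LULL1; score merges per-feature 667 nm fluorescence with signal-to-noise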
Sequence of Torsin-1A-interacting protein 2 (Homo sapiens) (Q8NFQ8 whole entry, looked up): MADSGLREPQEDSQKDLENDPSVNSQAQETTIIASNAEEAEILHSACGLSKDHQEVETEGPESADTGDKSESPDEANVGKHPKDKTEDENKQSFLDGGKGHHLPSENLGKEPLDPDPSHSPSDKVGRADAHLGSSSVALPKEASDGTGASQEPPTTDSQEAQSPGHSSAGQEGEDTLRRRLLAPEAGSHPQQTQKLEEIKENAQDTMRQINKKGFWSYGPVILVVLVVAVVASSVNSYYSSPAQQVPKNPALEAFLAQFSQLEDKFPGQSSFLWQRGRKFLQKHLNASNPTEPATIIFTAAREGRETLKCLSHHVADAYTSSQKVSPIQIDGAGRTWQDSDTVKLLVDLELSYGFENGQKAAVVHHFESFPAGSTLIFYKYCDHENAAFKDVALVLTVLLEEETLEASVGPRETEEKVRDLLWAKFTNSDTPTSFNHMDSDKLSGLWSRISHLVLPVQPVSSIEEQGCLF

[16] = optical density change of DRC41 E. coli – strain DRC41, OD650, 24 h, E. coli filamentation project, primary screen (AID 1093);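 further: MC1000 strain lacking acrAB efflux and sulA so SOS filamentation is blocked; test concentration not given here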; details: E. coli DRC41 growth, higher = more signal, called active from +8 up or from −8 down
[17] = probe aLefty2 binding to arrayed compounds – biochemical, biotinylated probe, 635/667 nm fluorescence, primary screen (AID 1094); details: small-molecule microarray, higher = more signal;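 further: score merges spot fluorescence near 667 nm with spot signal-to-noise ratio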
[18] = tested on: Noggin (protein binding on small-molecule microarray); experiment: small molecules binding Noggin protein – biochemical, 635/667 nm fluorescence, primary screen (AID 1095); details: 635 nm fluorescence, higher = more signal;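 further: score merges 667 nm feature fluorescence with signal to noise over triplicate slides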
[19] = molecular target: Neurogenic locus notch homolog protein 3 (Homo sapiens) (UniProt Q9UM47); experiment: small molecules binding NOTCH3 protein – biochemical, 635/667 nm fluorescence, primary screen (AID 1096); details: small-molecule microarray, 635 nm fluorescence, higher = more signal
[20] = probe aEGFR binding to arrayed compounds – biochemical, biotinylated probe, 635/667 nm fluorescence, primary screen (AID 1097); details: small-molecule microarray, higher = more signal;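 further: probe is a biotinylated anti-EGFR antibody binding compounds printed on slides; score combines fluorescence near 667 nm and signal to noise of each spot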

CCOC(=O)C[C@H]1[C@H](OC(=O)c2ccccc2-c2ccccc2)[C@@H](NC(=O)c2ccc(-c3ccccc3)cc2)c2cc(OCCCO)ccc2N1C(=O)c1ccc2ccccc2n1
composite z-score [1]: -0.405 | composite z-score [2]: 0.286 | composite z-score [3]: -0.127 | composite z-score [4]: 0.754 | composite z-score [5]: 0.75 | composite z-score [6]: 0.789 | composite z-score [7]: 0.849 | z-score [8]: 0.835 (inactive) | composite z-score [9]: 0.211 | composite z-score [10]: -0.145 | composite z-score [11]: 1.02 | z-score [12]: 0.214 (inactive) | z-score [13]: 0.632 (inactive) | z-score [14]: 0.723 (inactive) | composite z-score [15]: 1.11 | z-score [16]: -0.75 (inactive) | composite z-score [17]: 0.0332 | composite z-score [18]: 0.427 | composite z-score [19]: 0.592 | composite z-score [20]: 0.2

C=CCN1Cc2ccccc2[C@H]2OC(c3ccc(OCCCO)cc3)=N[C@@]2(CC=C)C1=O
composite z-score [1]: 0.451 | composite z-score [2]: 0.169 | composite z-score [3]: 0.0188 | composite z-score [4]: -0.177 | composite z-score [5]: 1.12 | composite z-score [6]: 1.44 | composite z-score [7]: 1.42 | z-score [8]: -2.18 (inactive) | composite z-score [9]: 0.633 | composite z-score [10]: 0.0401 | composite z-score [11]: 1.53 | z-score [12]: -3.05 (inactive) | z-score [13]: -7.01 (inactive) | z-score [14]: -0.397 (inactive) | composite z-score [15]: 3.21 | z-score [16]: 0.763 (inactive) | composite z-score [17]: 0.185 | composite z-score [18]: 1.55 | composite z-score [19]: 0.979 | composite z-score [20]: 0.168

CC(C)N1CC=CC23O[C@@H]4C=CCOC(=O)[C@@H]4[C@H]2C(=O)N(CCCO)[C@@H]3C1=O (stereo not given in full)
composite z-score [1]: 0.645 | composite z-score [2]: 1.64 | composite z-score [3]: -0.188 | composite z-score [4]: 0.425 | composite z-score [5]: -0.671 | composite z-score [6]: 1.57 | composite z-score [7]: 1.58 | z-score [8]: -0.385 (inactive) | composite z-score [9]: -0.436 | composite z-score [10]: -0.16 | composite z-score [11]: 0.943 | z-score [12]: -1.46 (inactive) | z-score [13]: -2.28 (inactive) | z-score [14]: -1.58 (inactive) | composite z-score [15]: 2.41 | z-score [16]: 2.67 (inactive) | composite z-score [17]: -0.178 | composite z-score [18]: 0.927 | composite z-score [19]: -0.145 | composite z-score [20]: -0.178

O=C1NC(=O)C2C1C=CC(C(O)c1c(F)cccc1Cl)N2Nc1ccc(Cl)cc1Cl (stereo not given)
composite z-score [1]: 1.38 | composite z-score [2]: 1.79 | composite z-score [3]: 0.0389 | composite z-score [4]: 0.424 | composite z-score [5]: 1.29 | composite z-score [6]: 1.37 | composite z-score [7]: 1.17 | z-score [8]: -1.03 (inactive) | composite z-score [9]: 1.22 | composite z-score [10]: -0.216 | composite z-score [11]: 0.0621 | z-score [12]: -20.9 (active) | z-score [13]: -1.98 (inactive) | z-score [14]: 1.65 (inactive) | composite z-score [15]: 3.2 | z-score [16]: -3.22 (inactive) | composite z-score [17]: 0.319 | composite z-score [18]: -0.836 | composite z-score [19]: 0.53 | composite z-score [20]: 0.0069

COCCCNC(=O)[C@]1(CCS(=O)(=O)c2ccccc2)N=C(c2ccc(OCCCO)cc2)O[C@@H]1c1ccccc1N=[N+]=[N-]
composite z-score [1]: 1.42 | composite z-score [2]: 0.769 | composite z-score [3]: 0.263 | composite z-score [4]: 1.11 | composite z-score [5]: 0.984 | composite z-score [6]: 0.977 | composite z-score [7]: 1.01 | z-score [8]: 4.31 (inactive) | composite z-score [9]: 1.98 | composite z-score [10]: -0.202 | composite z-score [11]: 1.38 | z-score [12]: 0.371 (inactive) | z-score [13]: 0.61 (inactive) | z-score [14]: 3.42 (inactive) | composite z-score [15]: 2.93 | z-score [16]: 0.464 (inactive) | composite z-score [17]: 0.106 | composite z-score [18]: -0.122 | composite z-score [19]: 0.349 | composite z-score [20]: 0.287

COc1ccccc1CN1C(=O)c2ccccc2[C@@]2(Cc3ccccc3N(CC(F)(F)F)C2=O)[C@@H]1c1ccc(CO)cc1
composite z-score [1]: -0.951 | composite z-score [2]: 0.252 | composite z-score [3]: -0.226 | composite z-score [4]: -0.244 | composite z-score [5]: 0.166 | composite z-score [6]: -0.226 | composite z-score [7]: 0.778 | z-score [8]: -3.55 (inactive) | composite z-score [9]: -0.29 | composite z-score [10]: -0.403 | composite z-score [11]: 0.955 | z-score [12]: 0.17 (inactive) | z-score [13]: 0.181 (inactive) | z-score [14]: -1.7 (inactive) | composite z-score [15]: 0.104 | z-score [16]: 1.07 (inactive) | composite z-score [17]: -0.332 | composite z-score [18]: 1.18 | composite z-score [19]: 0.538 | composite z-score [20]: -0.322

CCC(CC)C(O)C1C=CC2C(=O)N(c3ccccc3)C(=O)C2N1Nc1ccc(C(C)C)cc1 (stereo not given)
composite z-score [1]: 0.251 | composite z-score [2]: -0.207 | composite z-score [3]: 0.0495 | composite z-score [4]: 0.687 | composite z-score [5]: 1.64 | composite z-score [6]: 1.23 | composite z-score [7]: 1.28 | z-score [8]: -0.963 (inactive) | composite z-score [9]: 1.21 | composite z-score [10]: -0.195 | composite z-score [11]: 1.43 | z-score [12]: 0.727 (inactive) | z-score [13]: 0.065 (inactive) | z-score [14]: 1.23 (inactive) | composite z-score [15]: 3.12 | z-score [16]: -0.63 (inactive) | composite z-score [17]: 0.0659 | composite z-score [18]: 0.152 | composite z-score [19]: 1.03 | composite z-score [20]: 0.118

CCOC(=O)C[C@H]1[C@H](OC(=O)c2ccc(C(=O)c3ccccc3)cc2)[C@@H](NC(=O)Cc2ccc(OC)cc2)c2cc(OCCCO)ccc2N1C(=O)c1ccccc1
composite z-score [1]: -0.045 | composite z-score [2]: 0.135 | composite z-score [3]: -0.107 | composite z-score [4]: 0.172 | composite z-score [5]: 0.227 | composite z-score [6]: -0.104 | composite z-score [7]: 0.676 | z-score [8]: -0.587 (inactive) | composite z-score [9]: 0.518 | composite z-score [10]: -0.0994 | composite z-score [11]: 0.139 | z-score [12]: -0.12 (inactive) | z-score [13]: 0.169 (inactive) | z-score [14]: -0.378 (inactive) | composite z-score [15]: 1.19 | z-score [16]: -0.978 (inactive) | composite z-score [17]: 0.0759 | composite z-score [18]: 0.359 | composite z-score [19]: -0.0979 | composite z-score [20]: -0.0219

O=C1O[C@H](c2ccccc2)[C@H](c2ccccc2)N2[C@H]1[C@@H](C(=O)N1CCN(c3ncccn3)CC1)[C@]1(C(=O)Nc3ccc(C#CC4(O)CCCCCC4)cc31)[C@H]2c1ccc(OCCO)cc1
composite z-score [1]: 0.696 | composite z-score [2]: 0.968 | composite z-score [3]: 0.0583 | composite z-score [4]: 1.2 | composite z-score [5]: 1.52 | composite z-score [6]: 2.25 | composite z-score [7]: 1.22 | z-score [8]: 1.8 (inactive) | composite z-score [9]: 2.45 | composite z-score [10]: 0.334 | composite z-score [11]: 1.53 | z-score [12]: 2.89 (inactive) | z-score [13]: 1.42 (inactive) | z-score [14]: 5.4 (inactive) | composite z-score [15]: 3.79 | z-score [16]: -0.409 (inactive) | composite z-score [17]: 1.19 | composite z-score [18]: 1.68 | composite z-score [19]: 1.08 | composite z-score [20]: 0.471
